# Test results as given in PubChem BioAssay AID504467 (National Center for Advancing Translational Sciences (NCATS), 2011).
# The whole screen tested about 330,000 compounds, of which about 7,700 (2.3%) were called active. Where a call stands in place of a potency, no number is given. Inconclusive results (about 26%) are left out. The sample holds actives, similar compounds and a random draw of the others, so the mix is not that of the screen. The call rests on the fitted dose curve; in most records, active means well fitted inhibition curve with a large enough effect; inconclusive means small, poorly fitted or top-dose-only effect, or effect the other way; inactive means flat fitted curve, though single readings scatter.
# Experiment: qHTS screen for small molecules that inhibit ELG1-dependent DNA repair in human embryonic kidney (HEK293T) cells expressing luciferase-tagged ELG1; further: nearly all actives have a fitted effect of over 55% in size
# Settings: HEK293T ELG1-luciferase reporter, luminescence, 16 h, DNA damage induced by 5-fluorouridine; series mostly up to 46.1 µM
# Excerpt: NIH Molecular Libraries Probe Production Network [MLPCN] NIH Chemical Genomics Center [NCGC] MLPCN Grant: 1 R03 MH092164-01 Assay Provider: Kyungjae Myung, NHGRI, NIH Keywords: MLPCN, qHTS, NCGC, genotoxicity, cancer Assay Overview: Cancer cells divide rapidly compared to normal cells in the body. During cell division, cancer cells need to duplicate their genome by DNA replication. The failure of genome duplication leads to cancer cells' death. Therefore, inhibitors of DNA replication could specifically kill cancer cells. Based on this concept, many chemotherapeutic agents were developed and have been used to treat cancer patients. However, there are a limited number of agents available in the clinical setting, and some of those that do exist have low efficacy and severe side effects. Therefore, if we can find the compounds that effectively block DNA replication either by directly damaging DNA or by inhibiting other cellular mechanisms, the options for cancer treatment will be broadened. With this in mind, we developed a quantitative high-throughput ELG1-luciferase reporter gene assay. Small molecules that specifically block ELG1 function in response to DNA damage can be identified by monitoring the suppression of luciferase activity. Since ELG1 defines a pathway for repairing DNA damage, agents blocking ELG1 function can be used to sensitize cancer cells to chemotherapeutic agents whose mechanism of action involves the induction of DNA damage.
# Assay Protocol Summary: For genotoxicity screening, 2,000 cells in 4 uL/well were dispensed into white, solid-bottom 1536-well plates using a solenoid-based dispenser. Following transfer of 1 uL 5-Fluorouridine and 23 nL compound or DMSO vehicle by a pin tool, the plates were incubated 16 hr at 37 °C and 5% CO2. 5 ul ONE-Glo (Promega) was then added to each plate and following a 30 min incubation at room temperature, luciferase activity was quantified on a ViewLux CCD-based plate reader.
# Potency means the concentration at half of the fitted maximal effect.
row,Compound,Potency
1,Cn1c(=O)oc2cc(S(=O)(=O)N3CCC(C(=O)Nc4ccc(OC(F)(F)F)cc4)CC3)ccc21,inactive
2,CCOc1ncccc1C(=O)OCC(=O)c1c[nH]c2ccccc12,inactive
3,Cc1ccc(S(=O)(=O)N2CCN(C(=O)COC(=O)CNC(=O)c3ccc(C(C)(C)C)cc3)CC2)c(C)c1,inactive
4,O=C(NCc1ccc(Cl)cc1)C1CCN(S(=O)(=O)c2cccs2)CC1,inactive
5,CCc1ccccc1NC(=O)CN(C)C(=O)c1cc(C2CC2)nn1-c1ccccc1,inactive
6,CN(CC(=O)Nc1ccc(F)c(F)c1F)C(=O)Cn1cnc2c1c(=O)n(C)c(=O)n2C,inactive
7,O=C1COc2ccc(C(=O)COC(=O)c3ccccc3Cl)cc2N1,inactive
8,Cc1ccc(NC(=O)Cn2cnc3c(OCc4ccccc4)ncnc32)cc1C,inactive
9,COc1cc(/C=C/C(=O)N2c3ccccc3Sc3ccc(C(F)(F)F)cc32)cc(OC)c1OC,9.2 µM (active)
10,CC(CC(=O)Nc1cc(C(F)(F)F)ccc1Cl)c1ccccc1 (stereo unspecified),inactive
11,CCn1cc(C(=O)NCCO)c(=O)c2cc(F)c(N3CCN(C)CC3)cc21,inactive
12,COc1ccc(-c2oc(/N=C/N3CCCC3)c(C#N)c2-c2ccc(OC)cc2)cc1,inactive
13,Cc1csc(SCC(=O)N(c2ccccc2)C(C)C)n1,inactive
14,COc1ccc(CN2C(CC(=O)Nc3cccnc3)c3ccc(C(F)(F)F)cc3S2(=O)=O)cc1 (stereo unspecified),inactive
15,COc1cccc(/C=C2\Sc3ccc(C(=O)NCC4CCCO4)cc3N(C)C2=O)c1 (stereo unspecified),20.6 µM (active)
16,CC1C(=O)N(Cc2ccccc2)c2ccccc2N1C(=O)c1ccccc1 (stereo unspecified),25.9 µM (active)
17,O=C(CSc1nc2ccccc2c(=O)n1-c1ccc(F)cc1)NC1CC1,inactive
18,CCCCC(=O)NNC(=S)NC(=O)C(c1ccccc1)c1ccccc1,inactive
19,CC(=O)N1CCN(c2ccccc2NC(=S)NC(=O)c2cc3ccccc3o2)CC1,inactive
20,CC1CCN(C(=O)c2cccc(S(=O)(=O)N3CCCc4ccccc43)c2)CC1,inactive
21,CCCNC(=O)CSc1nc(Cc2ccccc2)nc2ccccc12,inactive
22,O=C(CNCc1cccs1)Nc1cc(S(=O)(=O)N2CCCC2)ccc1Cl,16.4 µM (active)
23,COc1ccc(-c2c(C)cc3oc(=O)cc(-c4ccccc4)c3c2C)cc1OC,inactive
24,COc1cc(OC)cc(-c2sc3ccc(OC)cc3c2-c2ccc3cc[nH]c3c2)c1,inactive

row,Compound,Potency
1,CCOc1ccc(NC(=O)COc2ccc(C(=O)N3CCC(C(N)=O)CC3)cc2OC)cc1,inactive
2,Cc1c(NC(=O)C(C)OC(=O)c2ccccc2O)c(=O)n(-c2ccccc2)n1C (stereo unspecified),inactive
3,O=c1ccc2c(-c3ccccc3S(=O)(=O)O)c3ccc(O)c(O)c3oc-2c1O,35.5 µM (active)
4,CC(C)COc1ccc(C(=O)NNC(=O)CCC(=O)c2cccs2)cc1,inactive
5,Cc1ccccc1Nc1nc(N)nc(COC(=O)CCC(=O)c2ccc(F)cc2)n1,inactive
6,COc1ccc(NS(=O)(=O)c2ccc(C)c(C(=O)N(C)Cc3ccc(OC)cc3OC)c2)cc1,inactive
7,Cc1nc2ccccc2c2oc(C(=O)NCC3CCCO3)cc12 (stereo unspecified),20.6 µM (active)
8,C=CCn1c(SCc2c(C(=O)OC)sc(N)c2C(=O)OC)nnc1-c1ccc(Cl)cc1,23.1 µM (active)
9,O=C(NNc1c2ccccc2nc2ccccc12)c1cc2ccccc2cc1O,13 µM (active)
10,CCOc1ccc(N(C)Cc2cc(=O)oc3ccc(OC)cc23)cc1,16.4 µM (active)
11,O=C(Nc1ccccc1Cl)/C(Cl)=C(\Cl)S(=O)c1ccccc1 (stereo unspecified),9.2 µM (active)
12,N#Cc1cc([N+](=O)[O-])ccc1NC(=O)COC(=O)c1cnccn1,inactive
13,COc1cccc(C(=O)Nc2ccc(N3CCN(C(=O)c4ccco4)CC3)cc2)c1,13 µM (active)
14,Cc1nc2ccc(NC(=O)C3CCCCC3)cc2s1,inactive
15,CNS(=O)(=O)c1cccc(C(=O)OCC(=O)N2c3ccccc3NC(=O)C2(C)C)c1,inactive
16,CN1C(=O)[C@H]2[C@@H](/C=C/c3ccccc3)N3C(=O)CN(Cc4ccc(-c5ccccc5)cc4)C(=O)[C@@]3(C)[C@H]2C1=O,inactive
17,O=C(CNC(=O)c1cccs1)N/N=C/c1cccc(Br)c1,inactive
18,COc1cccc(CC(=O)Nc2ccc(-c3csc(C)n3)cc2)c1,inactive
19,CCc1ccc(NC(=O)Cn2nnc(C(=O)NCc3ccc(OC)cc3)c2N)cc1,inactive
20,CCOC(=O)c1nc(Nc2ccc(C(=O)OC)cc2)c2ccccc2n1,4.11 µM (active)
21,CC(C)C(=O)NC(=S)Nc1ccccc1F,inactive
22,CC(=O)N1c2ccc(S(=O)(=O)N3CCCC(C(=O)NCc4ccc(Cl)cc4)C3)cc2CC1C (stereo unspecified),inactive
23,Cn1c(SCC(=O)N/N=C/c2ccc(O)c(O)c2)nc2ccccc21,inactive
24,COc1cccc(CN(C)CC(O)COC(c2ccccc2)c2ccccc2C)c1 (stereo unspecified),inactive

row,Compound,Potency
1,O=C(NCCN1CCOCC1)c1cccc(S(=O)(=O)Nc2ccc(F)cc2)c1,inactive
2,Cc1nn(-c2ccccc2)c2c1c(C)c(CCC(=O)NCC1CCCO1)c(=O)n2C (stereo unspecified),inactive
3,COc1ccc2oc(C(=O)N(CC(C)C)C3CCS(=O)(=O)C3)c(C)c2c1 (stereo unspecified),inactive
4,Cc1ccc(C(=O)NCC(=O)O)cc1S(=O)(=O)N1CCCCC1,inactive
5,Cc1ccc(S(=O)(=O)N2CCOCC2)cc1NC(=O)CSc1nnc(N)s1,inactive
6,O=C(CNC(=O)c1n[nH]c2ccccc12)Nc1cc(Cl)ccc1Cl,inactive
7,O=C(NCCCN1CCCCC1)C1CCCN(c2ncnc3c2nc2n3CCCCC2)C1 (stereo unspecified),inactive
8,COc1ccc(C(=O)N2CCCCC2C(=O)Nc2ccc(-n3nc(C)cc3C)cc2)o1 (stereo unspecified),inactive
9,COc1cccc(CNc2ncc(-c3ccccc3)n2C)c1,inactive
10,CCOc1ccc(C(=O)Nc2ccc(S(=O)(=O)NCC3CCCO3)cc2)cc1OCC (stereo unspecified),inactive
11,Cc1ccc(N(Cc2ccccc2O)C(=O)c2ccccc2F)cc1,inactive
12,Cc1ccc2cc(C)c(N3CCN(c4ccc(F)cc4)CC3)nc2c1,inactive
13,COc1cc(C(=O)NC2CCN(Cc3ccccc3)CC2)cc(Cl)c1OC(C)C,inactive
14,CN(CCc1ccccc1)C(=O)c1cccc(NC(=O)Cc2ccc([N+](=O)[O-])cc2)c1,13 µM (active)
15,O=C(NCCc1ccccn1)c1cc(-c2ccc(Cl)cc2)nc2ccccc12,23.1 µM (active)
16,Cc1ccc(C(=O)OCC(=O)Nc2ccc(Cl)cn2)cc1S(=O)(=O)N1CCOCC1,inactive
17,CCC/C(C)=N\Nc1nc2c(c(=O)n(C)c(=O)n2C)n1C,inactive
18,C=CCC[C@@H](Cc1ccc(F)cc1)C(=O)O[C@H](CNC(=O)[C@H](CC=C)CC(=O)N(CCO)Cc1ccccc1)c1ccccc1,20.6 µM (active)
19,COc1ccccc1N1CCN(C(=O)C2Cc3ccccc3CN2C(=O)c2ccco2)CC1 (stereo unspecified),inactive
20,COc1ccccc1C(CNC(=O)c1cccc(NS(=O)(=O)c2ccc(Br)cc2)c1)N(C)C (stereo unspecified),inactive
21,COc1ccc(-c2nc(CS(=O)(=O)CC(=O)NCc3cccc(Br)c3)c(C)o2)cc1,inactive
22,CC(=O)c1c(C)[nH]c(C(=O)COC(=O)CCOc2ccc(C)cc2)c1C,inactive
23,Cc1ccc(NC(=O)C2CCC(C(C)(C)C)CC2)cc1S(=O)(=O)N1CCOCC1 (stereo unspecified),23.1 µM (active)
24,CN(C)C(=O)CCc1ccc2c3c([nH]c2c1)[C@]1(CCc2ccccc2)[C@@H](C(=O)N2CCCCC2)C[C@H](CC(=O)NCCC2=CCCCC2)C(=O)N1CC3,inactive

row,Compound,Potency
1,COc1ccc2[nH]c(C(=O)N3CCN(C)CC3)c(C)c2c1,inactive
2,O=C(NCc1ccncc1)c1cccc(NS(=O)(=O)c2ccc(F)c(F)c2)c1,inactive
3,COc1ccc(NC(=S)NCc2cccs2)c(OC)c1,inactive
4,CCn1c(C(O)c2cc(OC)ccc2OC)nc2ccccc21 (stereo unspecified),inactive
5,Cn1c(=O)c2c(nc(N/N=C/c3cccs3)n2Cc2ccc(Br)cc2)n(C)c1=O,20.6 µM (active)
6,Cc1ccc(C(=O)CN2C(=O)NC3(CCc4ccccc43)C2=O)c(C)c1 (stereo unspecified),inactive
7,COc1cccc(C2CC(c3ccccc3)=NN2S(=O)(=O)c2ccccc2)c1OC (stereo unspecified),inactive
8,O=C(c1ccccc1)c1ccc(C(=O)N2CCN(c3ccccc3)CC2)cc1,inactive
9,CC1CCCCN1S(=O)(=O)CCNC(=O)c1ccccc1 (stereo unspecified),inactive
10,CC(C)(C)c1cc(C(=O)N/N=C/c2ccc([N+](=O)[O-])s2)n[nH]1,5.17 µM (active)
11,Cn1c(=O)c2c(nc(NCCc3ccccc3)n2Cc2ccccc2)n(C)c1=O,23.1 µM (active)
12,COC(=O)CSc1nc2ccccc2c(=O)n1Cc1ccccc1,inactive
13,O=C(O)/C=C/c1cn(Cc2ccccc2)nc1-c1cccs1,inactive
14,O=C(OCc1cc(=O)n2ccsc2n1)C1(c2ccc(Cl)cc2)CC1,inactive
15,COc1ccc(NS(=O)(=O)c2cc(NC(=O)/C=C/c3cc(OC)c(OC)c(OC)c3)ccc2N2CCCCC2)cc1,inactive
16,COc1ccccc1N(C)C(=O)c1cc(S(=O)(=O)N2CCc3ccccc32)cn1C,inactive
17,Cc1nn(-c2ccccc2)c(C)c1NC(=O)CCl,inactive
18,COc1cc(OC)cc(-c2nnc(SCC(=O)Nc3ccc(C(=O)O)cc3)s2)c1,inactive
19,C=CC[C@H](CC(=O)NCCO)C(=O)N[C@@H](COC(=O)[C@@H](CC=C)Cc1ccc(F)cc1)Cc1c[nH]c2ccccc12,inactive
20,Cc1sc2ncn(CC(=O)NCCCC(=O)N(C)Cc3ccccc3)c(=O)c2c1C,inactive
21,CCOc1ccc(C(=O)CCC(=O)Nc2ccncc2)cc1,inactive
22,CC(C)CC1NC(=O)c2cc(Cl)ccc2-n2c1nc1ccccc1c2=O (stereo unspecified),inactive
23,COc1ccc(NC(C)=O)cc1NC(=O)CN1CCN(c2ccccn2)CC1,inactive
24,CCOCC(=O)Nc1sc2c(c1C(=O)OCC)CCCC2,inactive
